The record followed here is PubChem BioAssay.

Assay [1] addresses Cell division control protein 42 homolog (Homo sapiens) (UniProt P60953). The experiment in a line: activated mutant Cdc42 GTP-binding inhibitors, dose response, biochemical, multiplex bead flow cytometry, Bodipy-FL-GTP (AID 1333;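 active means fitted half-maximal concentration within the tested dose range, moderate curve steepness, a statistically real signal drop, and little compound fluorescence or tag-binding interference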). The settings on record: bead-based flow cytometry; series mostly up to 100 µM.
Assay [2] has the same target. The experiment in a line: wildtype Cdc42 GTP-binding inhibitors, dose response, biochemical, multiplex bead flow cytometry, Bodipy-FL-GTP (AID 1334;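 active means fitted half-maximal concentration within the tested range, moderate curve steepness, significant signal drop, and little compound fluorescence or bead-linkage interference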). To be noted: bead-based flow cytometry, Bodipy-FL-GTP binding to GST-Cdc42; at 100 µM (top of the series) unless noted.
For assay [3], the target named is GTPase HRas (Homo sapiens) (UniProt P01112). Kind of assay: inhibitors of GTP binding to wildtype Ras, dose response, biochemical, multiplex bead flow cytometry (AID 1335). To be noted: bead-based flow cytometry, Bodipy-GTP binding to GST-Ras; at 100 µM (top of the series) unless noted.
Sequence of GTPase HRas (Homo sapiens) (P01112 whole entry, looked up): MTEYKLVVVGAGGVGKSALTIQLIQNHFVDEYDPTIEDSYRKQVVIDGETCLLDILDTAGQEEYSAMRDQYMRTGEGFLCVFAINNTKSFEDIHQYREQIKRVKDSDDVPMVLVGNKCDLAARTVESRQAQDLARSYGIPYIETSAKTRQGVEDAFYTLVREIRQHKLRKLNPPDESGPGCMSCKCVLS
Assay [4] deals with Ras-related protein Rab-7a (dog), GTP binding. The experiment in a line: Rab7 GTP binding inhibitors, potency, dose response, biochemical, wildtype, multiplex bead flow cytometry (AID 1336; call rule not given here). The settings on record: bead-based flow cytometry, fluorescent GTP binding to Rab7; series mostly up to 100 µM.
Assay [5] concerns the target Ras-related C3 botulinum toxin substrate 1 (Homo sapiens) (UniProt P63000). Kind of assay: wildtype Rac1 GTP binding inhibitors, dose response, biochemical, multiplex bead flow cytometry (AID 1340;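 active means dose curve with midpoint inside tested range, moderate steepness, plateau gap beyond fit error, low compound glow and bead-link interference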). The settings on record: GST-Rac1 beads, Bodipy-FL-GTP binding; at 100 µM (top of the series) unless noted.
The target in assay [6] is GTPase HRas (Homo sapiens) (UniProt P01112). The experiment in a line: activated Ras mutant GTP binding inhibitors, dose response, biochemical, multiplex bead flow cytometry (AID 1341;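 active means dose-response curve with midpoint inside the tested range, moderate steepness, significant amplitude and little compound fluorescence or bead-attachment interference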;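 further: GST-tagged constitutively activated Ras mutant immobilized on beads and multiplexed with other GTPases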). To be noted: bead-based flow cytometry, Bodipy-FL-GTP binding; series mostly up to 100 µM.

For part of these data: Potency and affinity values are given separately. Calls of active or inactive are those of the source.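 How the source made its calls, unless noted: active means fitted half-maximal concentration within 10 nM to 100 µM, steepness 0.5 to 2, significant signal drop, low assay interference; inactive means the rest.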

Sequence of Cell division control protein 42 homolog (Homo sapiens) (P60953 whole entry, looked up): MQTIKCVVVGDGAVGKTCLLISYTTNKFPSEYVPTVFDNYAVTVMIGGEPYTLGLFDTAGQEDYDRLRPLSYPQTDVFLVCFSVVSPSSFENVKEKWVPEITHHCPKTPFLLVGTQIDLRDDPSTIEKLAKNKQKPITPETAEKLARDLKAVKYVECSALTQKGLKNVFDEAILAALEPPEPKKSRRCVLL

For the molecule `COc1cc2[nH]c(=S)nc(NC3CCCCCC3)c2cc1OC`, the molecule was classed as inactive in assay [1], in assay [4] and in assay [6]. In addition, in assay [2], the fluorescence, percent of control (lower = inhibition) was found to be 26.4%. The GTP binding, percent of control in assay [3] is 60.9%. The molecule further yielded a GTP binding signal, raw median fluorescence (lower = inhibition) (MCF (arbitrary fluorescence units)) in assay [5] of 148.
As to `COCCNc1nc(=S)[nH]c2cc(OC)c(OC)cc12`, the result in assay [1], in assay [4] and in assay [6] was inactive. The fluorescence, percent of control (lower = inhibition) in assay [2] amounted to 35.9%. Further, the GTP binding, percent of control in assay [3] was 43.7%. This molecule also displayed a GTP binding signal, raw median fluorescence (lower = inhibition) (MCF (arbitrary fluorescence units)) in assay [5] of 103.
Consider `O=C(CN1CCN(c2ccc(O)cc2)CC1)Nc1cc(S(=O)(=O)N2CCCCC2)ccc1Cl`, for which the outcome in assay [1], in assay [4] and in assay [6] was inactive. This molecule also had a fluorescence, percent of control (lower = inhibition) in assay [2] of 35.8%. In assay [3], this molecule returned a GTP binding, percent of control of 87.7%. Besides, in assay [5], the GTP binding signal, raw median fluorescence (lower = inhibition) (MCF (arbitrary fluorescence units)) turned out to be 281.
With `Cc1ccc(CSCc2ccc(C(=O)O)o2)cc1`, the result in assay [1], in assay [4] and in assay [6] was inactive. This molecule also gave a fluorescence, percent of control (lower = inhibition) in assay [2] of 50.3%. This molecule came in with a GTP binding, percent of control in assay [3] of 74.2%. This molecule also registered a GTP binding signal, raw median fluorescence (lower = inhibition) (MCF (arbitrary fluorescence units)) in assay [5] of 28.2.
With `CCc1c(C)nc2c(C#N)c[nH]n2c1=O`, the molecule was classed as inactive in assay [1], in assay [4] and in assay [6]. The molecule further returned a fluorescence, percent of control (lower = inhibition) in assay [2] of 39%. This molecule returned a GTP binding, percent of control in assay [3] of 54.3%. Besides, the GTP binding signal, raw median fluorescence (lower = inhibition) (MCF (arbitrary fluorescence units)) in assay [5] turned out to be 114.
Regarding `CC(C)NC(=S)N=Nc1c(O)[nH]c2ccc([N+](=O)[O-])cc12`, the outcome in assay [1], in assay [4] and in assay [6] was inactive. In assay [2], the fluorescence, percent of control (lower = inhibition) came to 29.1%. In addition, the GTP binding, percent of control in assay [3] was 67.1%. In assay [5], this molecule had a GTP binding signal, raw median fluorescence (lower = inhibition) (MCF (arbitrary fluorescence units)) of 128.
On to `O=C(O)c1ccc(NS(=O)(=O)c2ccc3c(c2)C(=O)c2ccccc2C3=O)cc1`, for which the molecule was called inactive in assay [1], in assay [4] and in assay [6]. In assay [2], this molecule yielded a fluorescence, percent of control (lower = inhibition) of 28.6%. Further, the GTP binding, percent of control in assay [3] came to 69%. In addition, in assay [5], the GTP binding signal, raw median fluorescence (lower = inhibition) (MCF (arbitrary fluorescence units)) is 118.
Consider `S=C(Nc1ccc(Oc2ccccc2)cc1)NC1CCCCCC1`, for which the molecule was classed as inactive in assay [1], in assay [4] and in assay [6]. This molecule showed a fluorescence, percent of control (lower = inhibition) in assay [2] of 28%. In assay [3], this molecule came in with a GTP binding, percent of control of 87.3%. Further, the GTP binding signal, raw median fluorescence (lower = inhibition) (MCF (arbitrary fluorescence units)) in assay [5] amounted to 300.
As for `NC(=S)N=Nc1c(O)[nH]c2cc(F)c(F)cc12`, the molecule was classed as inactive in assay [1], in assay [4] and in assay [6]. Moreover, in assay [2], the fluorescence, percent of control (lower = inhibition) was 29.7%. In assay [3], this molecule displayed a GTP binding, percent of control of 63.2%. The molecule further had a GTP binding signal, raw median fluorescence (lower = inhibition) (MCF (arbitrary fluorescence units)) in assay [5] of 155.
Take `O=c1[nH]c2sc3c(c2c2nncn12)CCCC3`: the result in assay [1], in assay [4] and in assay [6] was inactive. The fluorescence, percent of control (lower = inhibition) in assay [2] came to 23.4%. The GTP binding, percent of control in assay [3] came out at 59.2%. In assay [5], this molecule displayed a GTP binding signal, raw median fluorescence (lower = inhibition) (MCF (arbitrary fluorescence units)) of 103.
Consider `Cc1ccc(OCCn2cnc3cc([N+](=O)[O-])ccc3c2=O)cc1`, for which the outcome in assay [1], in assay [4] and in assay [6] was inactive. The fluorescence, percent of control (lower = inhibition) in assay [2] amounted to 38.1%. In addition, in assay [3], the GTP binding, percent of control worked out at 85.1%. The same molecule came in with a GTP binding signal, raw median fluorescence (lower = inhibition) (MCF (arbitrary fluorescence units)) in assay [5] of 190.
With `Cc1ccccc1NC(=O)C1CCCN1S(=O)(=O)c1cccc2cccnc12` (stereo not given), the call in assay [1], in assay [4] and in assay [6] was inactive. The fluorescence, percent of control (lower = inhibition) in assay [2] turned out to be 39.1%. Besides, the GTP binding, percent of control in assay [3] came out at 84.8%. The molecule also showed a GTP binding signal, raw median fluorescence (lower = inhibition) (MCF (arbitrary fluorescence units)) in assay [5] of 322.
`COc1ccccc1CCNCc1ccc(C(=O)O)s1`: the call in assay [1], in assay [4] and in assay [6] was inactive. The same molecule returned a fluorescence, percent of control (lower = inhibition) in assay [2] of 63%. For the same molecule, the GTP binding, percent of control in assay [3] amounted to 88.4%. For the same molecule, in assay [5], the GTP binding signal, raw median fluorescence (lower = inhibition) (MCF (arbitrary fluorescence units)) amounted to 34.1.
On to `Cn1c(NC(=S)Nc2ccccc2)nc2ccccc21`, for which the molecule was classed as inactive in assay [1], in assay [4] and in assay [6]. In assay [2], the fluorescence, percent of control (lower = inhibition) was 51.8%. This molecule also came in with a GTP binding, percent of control in assay [3] of 63.9%. The molecule further displayed a GTP binding signal, raw median fluorescence (lower = inhibition) (MCF (arbitrary fluorescence units)) in assay [5] of 0.
In the case of `O=S1(=O)N=C(N(CCO)/N=C/C=C/c2ccccc2)c2ccccc21`, the molecule was classed as inactive in assay [1], in assay [4] and in assay [6]. Further, the fluorescence, percent of control (lower = inhibition) in assay [2] was found to be 22.8%. In assay [3], this molecule showed a GTP binding, percent of control of 35.3%. In assay [5], this molecule had a GTP binding signal, raw median fluorescence (lower = inhibition) (MCF (arbitrary fluorescence units)) of 101.
